Screening data deposited in PubChem by National Center for Advancing Translational Sciences (NCATS).
This is one part of a sample in which hits are shown more often than they occur.
p53 reactivator – restores transcriptional activity of mutant p53. H1299 p53-A138V BP100-luciferase reporter, luminescence, 24 h. hit rate 0.063% among 320,000. AID 504706. Potency, µM (series often up to 92.2 µM), for inactives: at the top dose activity change, positive = activation, actives largely listed as activators; note: % of control where 0% means no effect; nearly all actives have a fitted effect of over 45% in size
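H1299 (p53-null), stable ts p53-A138V + BP100-Luc; 1000 cells/well, Opti-MEM/10% FBS; cpd 4 pt, 1:5; 24 h, 37 deg C, 5% CO2; detection reagent 10 min RT; luminescence.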
Eya2 inh – blocks the phosphatase activity of human Eya2. O00167. recombinant Eya2, OMFP fluorescence dephosphorylation (OMFP is methylfluorescein phosphate). Potency, µM (series often up to 76.9 µM), for the others: top-dose activity, negative = inhibition, actives largely listed as inhibitors. hit rate 0.006% among 330,000; note: % is set by controls: 0 for no effect and ±100 for the full control effect
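Eya2 protein (added as 0.2 uM solution) was preincubated with compound for 10 min at ambient temperature in 50 mM HEPES pH 7.5, 50 mM NaCl, 5 uM MgCl2, 0.05% BSA, 1 mM DTT. OMFP (added at 50 uM) then reacted 10 min; fluorescence read at 485/525 nm.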
ClpP mod – qHTS Assay for Activators of ClpP; hit rate 1.9% among 340,000; Potency, µM (highest dose often 57.5 µM), for the others: at the highest dose activity change, negative = active; purified B. subtilis ClpP, FRET peptide cleavage, 20 min; ATP-dependent Clp protease proteolytic subunit (Bacillus subtilis (strain 168)), P80244; active = well fitted falling curve with a large enough effect; inconclusive = small, poorly fitted or top-dose-only effect; inactive = no such curve, though single readings can be large or run the other way; note: the source files actives as falling curves though it sought activators and does not explain the sign; nearly all actives have a fitted effect of over 65% in size
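ClpP 10 microg/mL final, pH 8 Tris/KCl buffer with BSA, glycerol, Tween-20; compound pinned in; FRET-FV substrate; RT 20 min; Ex320/Em430; ΔFRET vs ADEP 5.8 microM, DMSO, no enzyme.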
Mm-Cpn inhibitor – blocks the Methanococcus maripaludis chaperonin Mm-Cpn; AID 504842; hit rate 0.031% among 330,000; purified Mm-Cpn ATPase, ADP Transcreener TR-FRET; Potency, µM (doses to about 76.9 µM), without a hit: at the highest dose activity, negative = inhibition, most hits filed as inhibitors; note: % is set by controls: 0 for no effect and ±100 for the full control effect; nearly all actives have a fitted effect of over 80% in size
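Inhibition of chaperonin ATP hydrolysis is measured as reduced ADP production, detected by competitive TR-FRET in which signal falls with ADP. Final enzyme 25 nM and ATP 10 uM, reacted 30 min at 37°C.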
USP2a block – blocks human ubiquitin-specific protease USP2a. Potency, µM (titrated, usually from 38.3 µM), for inactives: top-dose activity change, negative = inhibition, hits mostly inhibitors. AID 463254. hit rate 0.01% among 330,000. USP2 core, Ub-CHOP2 coupled fluorogenic reporter, 485/531;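 note: plate controls were DMSO wells for no effect and full inhibition by NEM control for full effect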
Target sequence (O75604 whole entry, looked up): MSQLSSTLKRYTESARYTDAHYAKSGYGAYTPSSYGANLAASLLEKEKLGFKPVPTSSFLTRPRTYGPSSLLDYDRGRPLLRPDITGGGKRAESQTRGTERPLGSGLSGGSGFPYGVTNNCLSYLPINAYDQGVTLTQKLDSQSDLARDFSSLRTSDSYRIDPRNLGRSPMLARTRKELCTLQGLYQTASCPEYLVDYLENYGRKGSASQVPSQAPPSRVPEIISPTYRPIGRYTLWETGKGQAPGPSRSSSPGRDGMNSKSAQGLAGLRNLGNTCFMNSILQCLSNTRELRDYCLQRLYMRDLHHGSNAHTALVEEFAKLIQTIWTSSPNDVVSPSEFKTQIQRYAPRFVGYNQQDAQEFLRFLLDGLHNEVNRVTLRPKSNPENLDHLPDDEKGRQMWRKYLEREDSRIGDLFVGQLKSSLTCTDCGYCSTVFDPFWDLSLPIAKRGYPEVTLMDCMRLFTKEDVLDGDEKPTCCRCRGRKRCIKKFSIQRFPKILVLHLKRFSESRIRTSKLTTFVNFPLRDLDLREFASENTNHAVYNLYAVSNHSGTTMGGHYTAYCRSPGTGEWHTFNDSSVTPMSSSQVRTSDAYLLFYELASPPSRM
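USP2 core (10nM final) preincubated 30min RT with compound in 20mM Tris-HCl pH 8.0, 2mM CaCl2, 2mM beta-mercaptoethanol, 0.05% CHAPS; 25nM Ub-CHOP2 plus 25nM reporter substrate added, fluorescence (Ex485/Em531) read after 60min.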
a7 integrin act – integrin-mediated muscular dystrophy alleviation activation | alpha7betagal myoblasts, beta-gal FDG fluorescence, 48 h | hit rate 0.064% among 350,000 | Potency, µM (top dose mostly 38.3 µM), inactives show at the top dose activation, most hits filed as activators | AID 624291;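 note: 100% = response of the positive control SU9516; nearly all actives have a fitted effect of over 60% in size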
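Alpha7betagal+/- myoblasts (passage 13) were plated 16-24 hr, then exposed to compounds (1:260 dilution of DMSO stock) for 48 hours at 37C. After MPER lysis, β-galactosidase reporter activity was read as FDG fluorescence (ex 480/em 540) after 30 minutes.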
* hit, by the source's call; ? = inconclusive; / = no result given; [ ] = another dose, or the depositor's remark. Unless noted, calls come from the whole dose curve; as a rule, active = well fitted curve in the direction sought with a large enough effect; inconclusive = small, poorly fitted or top-dose-only effect, or another doubt; inactive = no such curve, though single readings can be large; an effect the other way counts as inactive or inconclusive. Potency is the fitted concentration of half-maximal effect.

SMILES | p53 reactivator | Eya2 inh | ClpP mod | Mm-Cpn inhibitor | USP2a block | a7 integrin act
Cc1ccc(S(=O)(=O)NCc2ccccc2)cc1C(=O)N(C)Cc1ccc(F)cc1 | -4% | -15% | 1% | 0% | -1% | 3%
NC(=O)c1sc2nc(N3CCCCC3)c3c(c2c1N)CCCC3 | 9% | -7% | -28% | -18% | -17% | 7%[7.66 µM]
O=C(COc1ccccc1C(=O)Nc1ccccc1)NC1CCCCC1 | / | / | 1% | / | / | /
O=C(C[n+]1cccc2cc(Cl)ccc21)c1ccc2ccccc2c1 | / | / | -2% | / | / | /
COc1ccc(C(C)(C)C)cc1NC(=O)CNc1cccc2ccccc12 | 13% | 5% | 11µM* | -3% | -3% | -11%
c1ccc(CNc2nc3ccccc3c3nc(-c4ccccc4)nn23)cc1 | / | / | 25µM* | / | / | /
COc1ccc(C(=O)N/N=C(\C)Cn2nc([N+](=O)[O-])cc2C)cc1 | 5% | -19% | 11µM* | 3% | 4% | -9%
COc1ccc(-c2sc3ccccc3c2-c2ccc(O)cc2)cc1 | -4% | 9% | 4% | -28% | 5% | -3%
Cc1ccc2nccc(/C=C/c3ccc(N(C)C)cc3)c2c1 | / | / | 0% | / | / | /
O=C(/C=C/c1ccccc1O)c1ccco1 | / | 13% | 1.6µM* | 1% | -1% | -59%
Cc1ccccc1OCC(=O)NCC(=O)OC(c1ccccc1)c1ccccc1 | / | / | -5% | / | / | /
C/C(=C1/C=Nc2ccccc21)c1ccc(N(C)C)cc1 | / | / | -13% | / | / | /
Cc1ccc(CC(=O)NO)cc1 | / | / | 0% | / | / | /
CCOc1ccc2[nH]c(=O)c(CN(Cc3ccccc3OC)C(=O)c3ccccc3)cc2c1 | 5% | -8% | 32µM* | -1% | 0% | -26%[7.66 µM]
O=C(O)Cc1coc2cc3c(cc12)CCC3 | -2% | 3% | 25µM* | -1% | 3% | 21%
Cc1ccc(-n2cnc3cc(NCc4cccs4)ccc32)cc1 | ? | -26% | 22µM* | -10% | 1% | 30%[7.66 µM]
COC(=O)c1ccc(NC2CC(=O)N(c3ccccc3C)C2=O)cc1 (centres undefined) | 3% | -17% | 1% | 0% | 1% | -3%
Cc1c(OCc2ccc(C(=O)O)o2)ccc2c3c(c(=O)oc12)CCC3 | -6% | -2% | 3.2µM* | 1% | 1% | -9%
O=C1NC(=O)/C(=C/c2ccc3c(c2)OC(F)(F)O3)S1 | / | 15% | / | / | / | /
Cc1ccc(C)c(NC(=S)Nc2cccnc2)c1 | -2% | -17% | 25µM* | 1% | -2% | -22%
CCc1ccccc1Oc1nc2cc(-c3cccc(OC)c3)sc2c(=O)n1C | / | / | 13µM* | / | / | /
CC1(C)CC(=O)C2=C(C1)Nc1cc3c(cc1C2c1ccc(F)cc1)OCO3 (centres undefined) | 20% | -1% | 32µM* | 1% | 4% | -4%
O=c1oc2ccc(Br)cc2cc1-c1nc2c(s1)CCc1ccccc1-2 | / | / | 3% | / | / | /
CCOc1cc(/C=N/Nc2cccc(C(=O)O)c2)ccc1OC(=O)c1ccccc1 | -8% | -19% | / | 0% | 7% | 8%
Cc1ccc(OCCC(=O)OCC(=O)c2c(N)n(CC(C)C)c(=O)n(C)c2=O)cc1 | -11% | -18% | 1% | 0% | 0% | -40%
SMILES | p53 reactivator | Eya2 inh | ClpP mod | Mm-Cpn inhibitor | USP2a block | a7 integrin act
Cc1ccc2oc3c(c(=O)c2c1)C(c1ccc(O)cc1)N(c1nc(C)c(C)s1)C3=O (centres undefined) | / | / | 1% | / | / | /
CN(C)CCNc1nccc(N2CCN(C)CC2)n1 | / | / | -19% | / | / | /
COc1ccc(CC(=O)Nc2ccc(-c3cn4ccccc4n3)cc2)cc1 | 17% | 5% | 28µM* | -1% | 0% | 23%
Cc1cccc(CNC(=O)c2ccccc2N)c1 | ? | 8% | 8.9µM* | 0% | 1% | 31%
COc1cc(OC)cc(C(=O)NCC(=O)OCC(=O)c2cc(C)n(Cc3ccco3)c2C)c1 | 0% | -2% | 10µM* | -9% | 1% | -1%
CC(C)CNC(=O)CSc1nc2scc(-c3ccccc3)c2c(=O)[nH]1 | -4% | -7% | 22µM* | -16% | 0% | 0%
COc1ccc(CC(=O)Nc2ccc(-c3cn4ccccc4n3)cc2)cc1OC | -2% | -23% | ? | -11% | 9% | -14%
COc1ccc(/C=C/c2nc3ccccc3c(=O)o2)cc1 | -15% | 11% | / | 0% | 1% | 9%
Cc1c(C#N)c(NC(=O)COC(=O)c2cc(Cl)c3c(c2)OCCCO3)n(Cc2ccco2)c1C | / | / | 1% | / | / | /
O=C(NCCN1CCOCC1)c1cc(-c2ccccc2)nc2ccccc12 | / | / | 3% | / | / | -4%
CCc1ccc2c(c1)C(C)=CC(C)(C)N2 | 5% | 15% | 32µM* | -1% | -1% | -13%
O=C(Cn1nnc(-c2ccccc2)n1)Nc1cccc(S(=O)(=O)N2CCCC2)c1 | 7% | -8% | 32µM* | 2% | -1% | 0%
COc1ccc(C(=O)N2CCCc3ccccc32)cc1 | 26% | 6% | -3% | -1% | -1% | 15%
O=C(C[N+]1(CCc2ccccc2)CCOCC1)c1ccccc1 | / | / | 1% | / | / | /
C/C(=N\Nc1nc2ccccc2[nH]1)c1ccccn1 | 8.9µM* | -6% | / | 0% | 3% | /
COCCn1c(=S)[nH]c2cc(C(=O)N3CCN(Cc4ccccc4)CC3)ccc2c1=O | / | / | -4% | / | / | /
N/C(=N\OC(=O)COc1cc(Cl)c(Cl)cc1Cl)c1ccncc1 | 5% | -4% | / | 0% | 10% | 11µM*
COc1cccc2sc(Nc3nnc(-c4ccccc4Cl)o3)nc12 | ? | -4% | ? | -2% | -3% | -11%
CCC(c1nnnn1CCOC)N(Cc1cc2cc(C)c(C)cc2[nH]c1=O)CC1CCCO1 (centres undefined) | 0% | 2% | ? | 1% | 2% | -31%
CN(C)c1ccc(NC(=O)COC(=O)Cn2nnc3ccccc32)cc1 | 14% | -14% | 25µM* | -3% | 1% | ?
